About 83,000 compounds went through this panel and 20% of them were active in at least one assay; those are over-represented in the sample as a whole.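 Single-dose data. Exposure time 48 hours. Values below 10 considered active.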 A number with no mark means an inactive call. The source made the active and inactive calls.

Experimental findings from PubChem BioAssay (NCI) are described below.

Test systems include NCI-H23 lung; NCI-H226 lung; NCI-H322M lung; HOP-62 NSCLC; NCI-H460 lung; HOP-92 NSCLC; NCI-H522 lung; A549/ATCC NSCLC; 786-0 renal; COLO 205 colon.
Common to all, as to experiment: NCI-60 one-dose screen, 48 h (100 = growth as untreated, 0 = no growth, -100 = all killed)
Common to all, as to conditions: 10 µM unless noted

Turning to `COC(=O)C1(C)COP(=O)(NC23CC4CC(CC(C4)C2)C3)OC1` (stereo not given), the growth is 106% in the assay with NCI-H23 lung; 108% in the assay on NCI-H226 lung; 99% with NCI-H322M lung; 99% with HOP-62 NSCLC; 103% with NCI-H460 lung; 83.6% in the assay with HOP-92 NSCLC. The growth in the assay on NCI-H522 lung was 89.5%; with A549/ATCC NSCLC it was 99.7%; in the assay on 786-0 renal it was 102%; in the assay with COLO 205 colon, 103%.
With `C=CCn1c(C)nc2cc(Nc3nc(Nc4ccc5nc(C)n(CC=C)c5c4)nc4ccccc34)ccc21`, the growth in the assay on NCI-H23 lung is 94.2%; in the assay with NCI-H226 lung it was 99.8%; with NCI-H322M lung, 109%; with HOP-62 NSCLC it was 101%; in the assay with NCI-H460 lung, 117%; in the assay on HOP-92 NSCLC it was 79.8%. Further, the growth was 99.1% with NCI-H522 lung, 96.3% in the assay on A549/ATCC NSCLC, 113% in the assay on 786-0 renal and 108% with COLO 205 colon.
Take `CC(C)CC(NC(=O)OCC1c2ccccc2-c2ccccc21)C(=O)O` (stereo not given): the growth in the assay with NCI-H23 lung was 101%; in the assay on NCI-H226 lung it was 102%; in the assay with NCI-H322M lung, 101%; in the assay on HOP-62 NSCLC, 103%; in the assay with NCI-H460 lung, 115%; in the assay on HOP-92 NSCLC, 96.2%. Further, the growth with NCI-H522 lung is 96.6%; in the assay on A549/ATCC NSCLC, 95.1%; in the assay with 786-0 renal it was 98%; in the assay on COLO 205 colon, 111%.
Regarding `C=C(CN1CC=CCC1)[C@@H]1CC[C@]2(C(=O)OC)CC[C@]3(C)[C@H](CC[C@@H]4[C@@]5(C)CC[C@H](OC(C)=O)C(C)(C)[C@@H]5CC[C@]43C)[C@@H]12`, the growth is 95.5% with NCI-H23 lung; 95.1% with NCI-H226 lung; 104% in the assay with NCI-H322M lung; 106% in the assay with HOP-62 NSCLC; 97.8% with NCI-H460 lung; 71.2% in the assay with HOP-92 NSCLC. Besides, the growth in the assay on NCI-H522 lung was 84%; in the assay with A549/ATCC NSCLC, 100%; in the assay with 786-0 renal, 109%; in the assay on COLO 205 colon, 77.6%.
Regarding `COc1ccc(/C(=C\c2cc(OC)c(OC)c(OC)c2)C(=O)N2CCNCC2)cc1`, the growth is 102% in the assay on NCI-H23 lung; 94% with NCI-H226 lung; 99.2% with NCI-H322M lung; 97.4% in the assay on HOP-62 NSCLC; 105% with NCI-H460 lung; 94% with HOP-92 NSCLC. For the same molecule, the growth in the assay with NCI-H522 lung is 79.1%; with A549/ATCC NSCLC, 90.4%; in the assay on 786-0 renal, 103%; with COLO 205 colon, 113%.
For `CNCc1cccc2c1OCCOCCOCCC(C)S(=O)(=O)c1ccc(cc1)-c1cnc(N)c(n1)C(=O)N2` (stereo not given), the growth in the assay with NCI-H23 lung is 77.9%; in the assay with NCI-H226 lung, 31.6%; with NCI-H322M lung, 67%; with HOP-62 NSCLC it was 37.7%; in the assay on NCI-H460 lung it was 11.2%; with HOP-92 NSCLC, 80.3%. Moreover, the growth in the assay with NCI-H522 lung was 34.4%; in the assay on A549/ATCC NSCLC it was 33%; in the assay with 786-0 renal, 10.6%; with COLO 205 colon it was 33.7%.
As to `Cn1nc(C(F)(F)F)cc1-c1c[nH]c(OCc2ccc(Cl)cc2)c(-c2ccc(Cl)c(C(F)(F)F)c2)c1=O`, the growth in the assay on NCI-H23 lung was 3.29% (active); in the assay on NCI-H226 lung, -17.3% (active); with NCI-H322M lung it was 8.32% (active); in the assay on HOP-62 NSCLC it was -25% (active); in the assay on NCI-H460 lung, 2.53% (active); in the assay on HOP-92 NSCLC, -22.6% (active). The growth is -1.66% (active) with NCI-H522 lung, 13.4% in the assay on A549/ATCC NSCLC, 3.83% (active) in the assay on 786-0 renal and -31% (active) in the assay with COLO 205 colon.
As to `Cc1cccc(C(=O)O)n1`, the growth was 123% in the assay with NCI-H23 lung; 93.9% with NCI-H226 lung; 108% in the assay with NCI-H322M lung; 106% in the assay on HOP-62 NSCLC; 105% in the assay with NCI-H460 lung; 6.89% (active) in the assay with HOP-92 NSCLC. The growth was 90.8% in the assay with NCI-H522 lung, 102% in the assay with A549/ATCC NSCLC, 112% in the assay with 786-0 renal and 114% in the assay on COLO 205 colon.
`CCOC(=O)c1ccc(NCCC(=O)O)cc1`: the growth with NCI-H23 lung is 107%; with NCI-H226 lung, 100%; with NCI-H322M lung, 104%; with HOP-62 NSCLC, 95.9%; in the assay with NCI-H460 lung, 116%; in the assay with HOP-92 NSCLC, 89.4%. Further, the growth in the assay with NCI-H522 lung is 91.3%; with A549/ATCC NSCLC, 103%; in the assay with 786-0 renal, 96.2%; in the assay on COLO 205 colon it was 121%.
Take `COc1cc2c(cc1OC)C(=O)OC2`: the growth in the assay with NCI-H23 lung is 118%; with NCI-H226 lung, 93.4%; with NCI-H322M lung, 116%; in the assay with HOP-62 NSCLC, 113%; in the assay on NCI-H460 lung, 110%; in the assay with HOP-92 NSCLC, 75.5%. Further, the growth in the assay on NCI-H522 lung is 111%; in the assay with A549/ATCC NSCLC, 104%; with 786-0 renal, 114%; in the assay on COLO 205 colon, 134%.
As to `N#Cc1c(NN)n(C2OC(CO)C(O)C2O)c2ncnc(N)c12` (stereo not given), the growth with NCI-H23 lung is 2.93% (active); with NCI-H226 lung it was 25.7%; in the assay with NCI-H322M lung it was -19.8% (active); in the assay on HOP-62 NSCLC, -0.156% (active); in the assay on NCI-H460 lung, -13.4% (active); in the assay on HOP-92 NSCLC, -18.9% (active). Besides, the growth with NCI-H522 lung was -57% (active); in the assay with A549/ATCC NSCLC it was 6.43% (active); in the assay with 786-0 renal, 26.1%; with COLO 205 colon, -32.7% (active).
Take `Fc1ccc2c(CN3CCO[C@H](COc4cccc(Cl)c4)C3)c[nH]c2c1`: the growth in the assay on NCI-H23 lung was 75.5%; in the assay on NCI-H226 lung it was 64.9%; with NCI-H322M lung it was 74.6%; in the assay with HOP-62 NSCLC, 22%; in the assay on NCI-H460 lung, 30.2%; in the assay with HOP-92 NSCLC, 45.2%. Further, the growth in the assay on NCI-H522 lung was 36.3%; in the assay with A549/ATCC NSCLC it was 44.4%; in the assay on 786-0 renal it was 27.2%; with COLO 205 colon it was 69.1%.
